Test results taken from PubChem BioAssay (Tox21).
Inconclusive results are not listed. Unmarked numbers belong to inactive results. Calls of active or inactive are those of the source. Calls come from the whole dose curve; as a rule, active = well fitted cell-killing curve with a large enough effect in the repeat runs; inconclusive = weak or mixed curves, or effect the other way; inactive = no such curve, though single readings can be large or run the other way.

Experiment: qHTS assay to identify small molecule agonists of the vitamin D receptor (VDR) signaling pathway - cell viability counter screen (AID 743224); note: nearly all actives have a fitted effect of over 50% in size
Conditions: VDR-bla HEK293T viability, CellTiter-Glo luminescence, 16 h; series mostly up to 62.6 µM
Description: U.S. Tox21 Program National Center for Advancing Translational Sciences [NCATS] NIH Chemical Genomics Center [NCGC] U.S. Environmental Protection Agency [EPA] National Institutes of Environmental Health Sciences [NIEHS] National Toxicology Program [NTP] U.S. Food and Drug Administration [FDA] Tox21 Assay Overview: The vitamin D receptor (VDR), a member of nuclear hormone receptor superfamily, plays a critical role in calcium homeostasis and bone metabolism. It is also involved in cell differentiation and growth, and thrombogenicity. […] The cytotoxicity of the Tox21 compound library against the VDR-bla cell line was tested in parallel by measuring the cell viability using CellTiter-Glo assay (Promega, Madison, WI) in the same wells.
Tox21 Assay Protocol Summary: VDR-bla cells were dispensed at 2,000 cells/6 uL/well into black wall/clear-bottom 1536-well plates using a Multidrop Combi (Thermo Fisher Scientific, Waltham, MA) dispenser. After the assay plates were incubated at a 37C and 5% CO2 for 4 h, 23 nL of compounds dissolved in DMSO, positive controls or DMSO only was transferred to the assay plate by a Pintool station (Kalypsys, San Diego, CA). The plates were incubated at 37C and 5% CO2 for 16 h. After 1 uL of LiveBLAzerTM B/G FRET substrate was added using a Bioraptr Flying Reagent Dispenser (FRD) workstation (Beckman Coulter, Indianapolis, IN, USA), the plates were incubated at room temperature for 2 h, and fluorescence intensity was measured by an Envision plate reader (PerkinElmer, Shelton, CT). For cell viability readout that measures cytotoxicity, 3 ul/well of CellTiter-Glo reagent was added into the assay plates using a FRD. After 30 min incubation at room temperature, the luminescence intensity in the plates was measured using a ViewLux (PerkinElmer) plate reader.
% is set by controls: 0 for no effect and ±100 for the full control effect.

SMILES	outcome	activity change, negative = cytotoxicity
O=C(O)CCC(=O)Nc1ccc(S(=O)(=O)Nc2nccs2)cc1	inactive	
CN1CCN(C(=O)C2CCCCC2)CC1	inactive	
NC[C@H]1O[C@H](O[C@H]2[C@H](O)[C@@H](O[C@H]3O[C@H](CO)[C@@H](O)[C@H](N)[C@H]3O)[C@H](N)C[C@@H]2N)[C@H](N)[C@@H](O)[C@@H]1O	inactive	
COc1cnc(NS(=O)(=O)c2ccc(N)cc2)nc1	inactive	
CC/C=C\CCCCCCCCCCOC(C)=O	inactive	
CC(C)(C)C(=O)CCc1ccc(Cl)cc1	inactive	
CCCCCCCCCCCC(C)=O	inactive	
CCc1ncc(C)[nH]1	inactive	
CN(C)CCc1c[nH]c2ccc(C[C@H]3COC(=O)N3)cc12	inactive	
CC(O)C(CO)C(C)O (stereo not given)	inactive	
Cc1ccc(NC(N)=O)cc1	inactive	
Cc1ccccc1OCC(=O)O	inactive	
CC1=C(O)C(=O)CO1	inactive	
CN(C)c1cc(NC(=O)CNC(C)(C)C)c(O)c2c1C[C@H]1C[C@H]3[C@H](N(C)C)C(=O)C(C(N)=O)=C(O)[C@@]3(O)C(=O)C1=C2O	inactive	
CN(C)CCc1c[nH]c2ccc(CS(=O)(=O)N3CCCC3)cc12	inactive	
C/C(Cl)=C/CCl	inactive	
CC(C)OC(=O)C(C(=O)OC(C)C)=C1SC=CS1	inactive	
O=C1CC2(CCCC2)CC(=O)N1CCNCC1COc2ccccc2O1 (stereo not given)	inactive	
O=CN1CCCCC1	inactive	
Clc1cc(Cl)c(Cl)c(Cl)c1Cl	inactive	

SMILES	outcome	activity change, negative = cytotoxicity
Cc1ccc(Br)cc1	inactive	
CCCOc1ccc(C(=O)OCCN(CC)CC)cc1N	inactive	
O=C(O)P(=O)(O)O	inactive	
CC(O)CCCCn1c(=O)c2c(ncn2C)n(C)c1=O (stereo not given)	inactive	
CCCCCC(=O)CC	inactive	
c1coc(Cn2cccc2)c1	inactive	
CCCCCCC(=O)c1ccccc1	inactive	
CCOC(=O)COc1ccc2c(C)c(CCN(CC)CC)c(=O)oc2c1Cl	inactive	
CC(C)(O)CCCC1=CCC(C=O)CC1 (stereo not given)	inactive	
N[C@H]1C(O)O[C@H](CO)[C@@H](O)[C@@H]1O (stereo not given in full)	inactive	
NC(=O)CC[C@@H](N)C(=O)O	inactive	
O=S(=O)(O)c1ccc(Cl)cc1	inactive	
CC/C=C\CCOC(=O)c1ccccc1	inactive	
CSC(=O)c1cccc2nnsc12	inactive	
CC1(C)S[C@@H]2[C@H](NC(=O)Cc3ccccc3)C(=O)N2[C@H]1C(=O)O (tested in a mixture with another compound)	inactive	
CCC(=O)OCCOc1ccccc1	inactive	
C[C@@H](CN1CC(=O)NC(=O)C1)N1CC(=O)NC(=O)C1	inactive	
CC(=O)/C=C/C=C1/C2CCC(C2)C1(C)C (stereo not given)	inactive	
CCCCCCC(O)CO (stereo not given)	inactive	
N=C(N)N1CCc2ccccc2C1		-1.18% [at 5.95 µM]
